# The supplement of paper PMC8253809
# Where “and” joins values, the source holds several entries; their conditions need not be identical. Equal entries are not always repeated.
# Legend:
# Test in all cases: growth inhibition (% activity, log2 RLU normalised to DMSO / staurosporine); higher = more growth inhibition
# Settings in all cases: 33 µM
# DIPGX29 = test system: DIPGX29 (H3.3 K27M diffuse intrinsic pontine glioma line)
# Outline: (§1)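 The growth-inhibition value is the median over replicates. pHGG cell lines and H9-derived neural stem cells on Geltrex-coated 384-well plates received approved drugs by pin tool at a single final concentration of about 33 μM, in triplicate, for 7 days at 37 °C, 5% CO2. CellTiter-Glo luminescence was log2-transformed and normalised per plate to % activity between solvent and positive control wells.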
# DIPGX37 = test system: DIPGX37 (H3.3 K27M diffuse intrinsic pontine glioma line)
# Outline: as §1
# DIPGX7 = test system: DIPGX7 (H3.3 K27M diffuse intrinsic pontine glioma line)
# Outline: as §1
# DIPGX9 = test system: DIPGX9 (diffuse intrinsic pontine glioma line)
# Outline: as §1
# HGGX39 = test system: HGGX39 (paediatric high-grade glioma line)
# Outline: as §1
# HGGX6 = test system: HGGX6 (H3.3 G34R paediatric high-grade glioma line)
# Outline: as §1
# HNSC = test system: HNSC
# Outline: as §1
# SUDIPGIV = test system: SUDIPGIV (diffuse intrinsic pontine glioma line)
# Outline: as §1
# SUDIPGVI = test system: SUDIPGVI (diffuse intrinsic pontine glioma line)
# Outline: as §1
# SUDIPGXIII = test system: SUDIPGXIII (diffuse intrinsic pontine glioma line)
# Outline: as §1
Structure (SMILES),growth inhibition (DIPGX29),growth inhibition (DIPGX37),growth inhibition (DIPGX7),growth inhibition (DIPGX9),growth inhibition (HGGX39),growth inhibition (HGGX6),growth inhibition (HNSC),growth inhibition (SUDIPGIV),growth inhibition (SUDIPGVI),growth inhibition (SUDIPGXIII)
CC[C@]1(O)C[C@@H]2CN(CCc3c([nH]c4ccccc34)[C@@](C(=O)OC)(c3cc4c(cc3OC)N(C)[C@H]3[C@@](O)(C(=O)OC)[C@H](OC(C)=O)[C@]5(CC)C=CCN6CC[C@]43[C@@H]65)C2)C1,13%,14%,13.2%,22%,17.1%,11.5%,55.5%,32%,16.1%,18.3%
Nc1c2ccccc2nc2ccccc12,17.5%,1.87%,5.31%,20.4%,12.2%,14.7%,58.1%,14.3%,5.87%,0.896%
Nc1nc2n[nH]nc2c(=O)[nH]1,14.5%,13.2%,14.4%,22.6%,17.5%,13.7%,56.2%,32.2%,1.16%,1.25%
COc1cc2nc(N3CCN(C(=O)c4ccco4)CC3)nc(N)c2cc1OC,7.72%,-2.22%,1.17%,3.48%,-0.781%,18.9%,-0.602%,-3.54%,-4.38%,-1.72%
Cc1nnc(C(=O)NC(C)(C)c2nc(C(=O)NCc3ccc(F)cc3)c(O)c(=O)n2C)o1,1.77%,-0.226%,2.62%,2.15%,2.25%,-0.564%,4.29%,-0.0786%,2.47%,0.152%
COc1ccc2c(c1)c(CC(=O)O)c(C)n2C(=O)c1ccc(Cl)cc1,-3.09%,-0.682%,0.11%,-3.3%,-3.42%,-2.79%,-3.23%,-6.71%,-7.35%,2.32%
Cc1cccc(CN2CCN(C(c3ccccc3)c3ccc(Cl)cc3)CC2)c1 (stereo not given),6.1%,6.46%,7.93%,8.12%,6.5%,7.41%,3.84%,25.4%,4.9%,4.67%
CCc1cc(C(N)=S)ccn1,-2.89%,-1.22%,-0.907%,-2.73%,-1.46%,-1.03%,-5.37%,-0.99%,-3.57%,-0.39%
CN(C)CCC(c1ccc(Br)cc1)c1ccccn1 (stereo not given),-0.2%,1.72%,0.687%,0.118%,1.57%,-1.76%,4.12%,-0.116%,-0.379%,1.63%
C[N+]1(C)CCC(=C(c2ccccc2)c2ccccc2)CC1,1.61%,4.65%,2.7%,2.75%,2.04%,-0.684%,23.1%,4.27%,8.89%,1.56%
O=C(O)[C@H](CC(=O)N1C[C@H]2CCCC[C@H]2C1)Cc1ccccc1,0.852%,-5.28%,0.289%,1.86%,1.09%,0.619%,1.48%,1.74%,1.16%,-1.34%
O=C(O)c1cc(-c2ccccc2)nc2ccccc12,0.382%,2.97%,0.465%,2.04%,1.46%,1.01%,-0.619%,-1.08%,2.54%,0.975%
CCCC(CCC)C(=O)O,-0.377% and 2.62%,2.62% and 1.47%,0.168% and 0.662%,-1.7% and -0.864%,1.15% and -1.14%,-4.05% and -2.44%,2.37% and 0.244%,1.52% and 0.0625%,0.818% and -1.61%,0.746% and 0.431%
N=C(N)NC(=N)NCCc1ccccc1,2.55%,2.09%,2.16%,3.4%,3.43%,1.66%,13%,3.22%,7.27%,2.1%
Cc1cnc(C(=O)NCCc2ccc(S(=O)(=O)NC(=O)NC3CCCCC3)cc2)cn1,0.556%,2.29%,1.52%,0.701%,1.35%,1.61%,0.478%,0.461%,1.46%,0.0328%
O=C(NCCN1CCOCC1)c1ccc(Cl)cc1,0.0777%,-0.588%,-0.129%,-0.472%,-0.0669%,-0.698%,-1.63%,-0.786%,-1.17%,0.934%
CC(=O)OCC(=O)[C@H]1CC[C@H]2[C@@H]3CCC4=CC(=O)CC[C@]4(C)[C@H]3CC[C@]12C,-1.69%,-0.592%,-0.0117%,-0.0895%,1.53%,-0.537%,-2.47%,-2%,-0.651%,5.18%
CC(C)(O/N=C(\C(=O)N[C@@H]1C(=O)N2C(C(=O)[O-])=C(C[n+]3ccccc3)CS[C@H]12)c1csc(N)n1)C(=O)O,-0.082%,3.29%,2.31%,0.416%,1.23%,-0.0518%,1.13%,-0.671%,2.58%,0.376%
NC(=O)c1cccnc1,-0.689%,-1.05%,-0.0852%,0.951%,0.786%,0.835%,0.303%,-0.404%,-0.906%,0.194%
C[C@](N)(Cc1ccc(O)c(O)c1)C(=O)O,0.0946%,1.72%,-0.426%,-0.748%,-1.35%,-1.03%,0.654%,-0.812%,1.41%,-0.739%
Nc1ccc(/N=N/c2ccccc2)c(N)n1,-3.96%,-2.54%,0.481%,-3.38%,-1.17%,-3.08%,9.5%,-2.91%,-4.45%,1.45%
